Sampled rows, rich in hits. Any-hit rate of the full collection: about 4.6%.
USP8 inh: inhibitors of human USP8 deubiquitinase; 4.2% of 47,000 active; purified USP8, Ub-rhodamine cleavage fluorescence, 30 min; inhibition, % at 20 µM; Ubiquitin carboxyl-terminal hydrolase 8 (Homo sapiens), P40818
UCHL1 block: inhibitors of human UCHL1 deubiquitinase | Ubiquitin carboxyl-terminal hydrolase isozyme L1 (Homo sapiens), P09936 | purified UCHL1, Ub-rhodamine cleavage fluorescence | inhibition, % at 20 µM | 0.2% of 47,000 active
USP7 inh: inhibitors of human USP7 deubiquitinase. 0.3% of 47,000 active. Ubiquitin carboxyl-terminal hydrolase 7 (Homo sapiens), Q93009. purified USP7, Ub-rhodamine cleavage fluorescence. inhibition, % at 20 µM
USP10 inh: inhibitors of human USP10 deubiquitinase; purified USP10, Ub-rhodamine fluorescence, 60 min; inhibition, % at 20 µM; 1.1% of 47,000 active; Ubiquitin carboxyl-terminal hydrolase 10 (Homo sapiens), Q14694
Target sequence (Q14694 whole entry, looked up): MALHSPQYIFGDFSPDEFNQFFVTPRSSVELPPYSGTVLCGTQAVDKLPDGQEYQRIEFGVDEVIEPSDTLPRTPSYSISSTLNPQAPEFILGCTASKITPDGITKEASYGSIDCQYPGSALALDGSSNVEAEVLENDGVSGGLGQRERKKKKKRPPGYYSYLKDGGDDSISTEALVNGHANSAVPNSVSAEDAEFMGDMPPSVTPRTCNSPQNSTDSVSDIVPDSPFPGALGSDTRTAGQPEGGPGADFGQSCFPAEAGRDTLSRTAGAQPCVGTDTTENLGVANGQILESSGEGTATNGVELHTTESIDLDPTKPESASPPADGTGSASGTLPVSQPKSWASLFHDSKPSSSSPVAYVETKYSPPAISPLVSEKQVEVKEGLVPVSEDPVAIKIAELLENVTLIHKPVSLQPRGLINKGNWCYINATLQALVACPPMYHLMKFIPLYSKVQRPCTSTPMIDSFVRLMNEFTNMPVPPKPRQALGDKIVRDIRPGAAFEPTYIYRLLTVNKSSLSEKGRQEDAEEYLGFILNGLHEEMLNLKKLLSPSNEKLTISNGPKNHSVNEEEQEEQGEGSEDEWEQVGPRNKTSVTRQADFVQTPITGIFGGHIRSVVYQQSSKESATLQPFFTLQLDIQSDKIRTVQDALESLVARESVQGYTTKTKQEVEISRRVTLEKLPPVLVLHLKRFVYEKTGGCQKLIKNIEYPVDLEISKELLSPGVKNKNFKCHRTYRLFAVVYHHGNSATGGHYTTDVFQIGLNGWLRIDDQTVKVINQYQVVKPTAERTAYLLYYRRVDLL
* hit, by the source's call. Cut-off read from the data, not from the text of the source: active = inhibition above about 30%; inactive = the rest.

SMILES	USP8 inh	UCHL1 block	USP7 inh	USP10 inh
O=C(NC1CCCC1)[C@H]1CC[C@@H]2[C@@H](CCN2c2ncc(F)cn2)O1	-50	1	-2	-4
Cc1csc(NC(=O)c2c[nH]c3ccc(F)cc3c2=O)n1	85*	25	15	46*
O=C(CNc1nc(Nc2ccccc2)nc(Nc2ccccc2)n1)Nc1ccccc1F	7	9	8	10
Cc1cccc(C)c1NC(=O)Cn1c(=O)n(CCCCC(=O)NCc2ccc3c(c2)OCO3)c(=O)c2ccccc21	69*	4	17	54*
CCn1cc(CN2CCOC(c3cccc(-c4cccc(F)c4)n3)C2)cn1 (stereo not given)	4	-4	-5	-2
O=[N+]([O-])c1ccc2nc3c(c(-c4ccccc4)c2c1)CNCC3	82*	0	-132	-3
Cc1ccc(-n2cc(C(=O)NCCCc3ccccc3)nn2)cc1	78*	7	25	24
O=C(Nc1nc2c(s1)CCC2C(=O)Nc1ccc2c(c1)OCO2)c1ccccc1 (stereo not given)	38*	2	0	9
COc1ccc(CCNc2cc3n(c(=O)n2)CCc2cc(OC)c(OC)cc2-3)cc1OC	-28	1	0	-4
Cc1cc(S(=O)(=O)N2CCC(C3(C)NC(=O)NC3=O)CC2)ccc1F (stereo not given)	53*	2	8	15
CC(=O)c1ccc(OCc2csc(-c3ccc(F)cc3)n2)cc1	12	9	9	7
Cc1ccc(S(=O)(=O)N(Cc2cc3ccc(C)cc3[nH]c2=O)CC2CCCO2)cc1 (stereo not given)	0	-9	-10	-10
O=C(c1cnn2c3c(cnc12)CCCC3)N1CCCCCC1	-1	2	-36	0
CCCCC/C=C(/C(=O)O)C(C)C(=O)O (stereo not given)	7	1	3	4
COc1ccc2[nH]cc(C(=O)c3ccc(F)cc3)c(=O)c2c1	2	-2	4	1
Cc1ccc2[nH]c(=O)c(CN(CC3COCCO3)S(=O)(=O)c3ccc(F)cc3)cc2c1 (stereo not given)	35*	0	5	23
O=C(Nc1ccc2c(c1)OCO2)c1cncc(NS(=O)(=O)c2ccccc2)c1	70*	21	-33	0
Oc1cccc2c(-c3ccc(O)c4c(O)cccc34)ccc(O)c12	98*	78*	-54	71*
COc1cccc(CN2C(=O)c3cc4occc4n3CC2(C)C(=O)NC2CCCCCC2)c1 (stereo not given)	5	6	-57	6
Cc1ccc(S(=O)(=O)N2CCN(S(=O)(=O)N3CCCCCC3)CC2)cc1	31*	2	6	18
Cc1cc(NC(=O)c2cccc(N3CCOCC3)n2)n(-c2ccc(Cl)cc2)n1	52*	1	8	8
Cc1[nH]nc(-c2ccc(S(=O)(=O)Nc3ccccc3F)s2)c1C	29	3	5	8
O=C1CC[C@]2(O)CCO[C@@H]2C1	-1	-1	2	2
Nc1c(C(=O)NCc2ccc3c(c2)OCO3)nnn1Cc1ccc(Br)cc1F	83*	7	16	31*
COc1ccccc1/C=C/C(=O)NC(Cc1ccccc1)c1nc2ccccc2[nH]1 (stereo not given)	92*	6	-4	-6
SMILES	USP8 inh	UCHL1 block	USP7 inh	USP10 inh
Cc1ccc(-n2nnnc2-c2cnc3cc(Cl)ccc3c2N)cc1	44*	7	18	15
CC(C)n1cc2cc(C(=O)NC3CCN(Cc4ccccc4)CC3)sc2c1	51*	-1	-26	-8
O=c1cc(Cc2ccccc2)nc2c(-c3ccccc3)c(COc3ccccc3)[nH]n12	-6	10	52*	62*
Cc1nc(-c2csc(S(=O)(=O)Nc3ccccc3F)c2)no1	5	2	6	5
N#Cc1ccccc1NC(=O)c1ccc(Cl)c(S(=O)(=O)N2CCCCCC2)c1	1	6	6	9
COc1ccc(O)c(C(=O)c2cc(C#N)c(=O)n(-c3cccc(C(F)(F)F)c3)c2)c1	65*	-159	-150	-3
COc1ccc(C(=O)/C=C2\NCCc3cc4c(cc32)OCCCO4)cc1OC	27	-6	-11	-1
N#Cc1cccnc1N1CCN(C(=O)Nc2cccc3ccccc23)CC1	91*	18	-25	0
